Inconclusive results are not listed. The source made the active and inactive calls. Rule for the calls, unless noted: active = hit-call score of the fitted dose curve at least 0.9, where 1 is the maximum; inactive = score below 0.9.
Columns and labels:
[1] = ATG_PBREM_CIS: Attagene CIS-FACTORIAL HepG2 Assay for human Phenobarbital-responsive Enhancer Module (PBREM) (AID 2282955); settings: HepG2 PBREM cis-reporter, Attagene multiplexed transcription; actives raise or lower the signal
Procedure, shortened: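 After a 24 h incubation with test chemical, transfected HepG2 cells yield total RNA; reporter-specific RT-PCR products are fluorescently labelled, HpaI-digested and resolved by capillary electrophoresis against ROX size standards.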

[2] = target: Paired box protein Pax-6 (Homo sapiens) (UniProt P26367); test: ATG_Pax6_CIS: Attagene CIS-FACTORIAL HepG2 Assay for human Paired Box 6 (PAX6) (AID 2282956); settings: HepG2 CIS-FACTORIAL PAX6 reporter transcription, RNA readout; actives raise or lower the signal
Procedure, shortened: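 Read-out is reporter transcript level, measured by RT-PCR with fluorescent primer extension and capillary electrophoresis after 24 h dosing of transfected HepG2 cells. Activity in either direction fitted relative to DMSO control.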

[3] = ATG_PXRE_CIS: Attagene CIS-FACTORIAL HepG2 Assay for human Pregnane X Receptor Element (PXRE) (AID 2282957); settings: HepG2 Attagene CIS-FACTORIAL PXRE reporter, mRNA; actives raise or lower the signal
Procedure, shortened: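 Bidirectional activity, baselined to DMSO, derived from reporter mRNA fluorescence (RT-PCR plus capillary electrophoresis) in HepG2 cells bearing cis-promoter reporter units, 24 h exposure.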

[4] = ATG_PPRE_CIS: Attagene CIS-FACTORIAL HepG2 Assay for human Peroxisome Proliferator-activated Response Element (PPRE) (AID 2282958); settings: HepG2 PPRE cis-element reporter, Attagene transcription factor profiling; actives raise or lower the signal
Procedure, shortened: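 Multiplexed reporter transcription units under cis-regulatory promoters were transfected into HepG2 cells to capture endogenous factor activity. A 24 h incubation preceded RNA isolation and fluorescent RT-PCR fragment analysis.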

[5] = ATG_RORE_CIS: Attagene CIS-FACTORIAL HepG2 Assay for human RAR-related Orphan Receptor Element (RORE) (AID 2282959); settings: HepG2 Attagene cis-factorial RORE reporter, mRNA; actives raise or lower the signal
Procedure, shortened: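 Fluorescence intensity of reporter-specific cDNA fragments, separated by capillary electrophoresis, gives the signal. Source: HepG2 liver cells transiently transfected with cis-element reporters and exposed 24 h; DMSO-normalized bidirectional fit.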

[6] = ATG_Sox_CIS: Attagene CIS-FACTORIAL HepG2 Assay for human SRY-box transcription factor (SOX) (AID 2282960); settings: HepG2 Attagene cis-factorial SOX reporter, mRNA; actives raise or lower the signal
Procedure, shortened: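 After 24 h of chemical treatment, transfected HepG2 reporter cells are lysed for total RNA. Transcript levels come from RT-PCR with labelled primer extension and capillary electrophoresis, analysed bidirectionally versus DMSO.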

[7] = target: Transcription factor Sp1 (Homo sapiens) (UniProt P08047); test: ATG_Sp1_CIS: Attagene CIS-FACTORIAL HepG2 Assay for human Specificity Protein 1 (Sp1) (AID 2282961); settings: HepG2 Sp1 cis-reporter transcription, actives raise or lower the signal
Procedure, shortened: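 Sp1-driven reporter mRNA, read as capillary electrophoresis fluorescence after RT-PCR, in transiently transfected HepG2 cells dosed for 24 h; signal change in either direction relative to DMSO.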

[8] = ATG_SREBP_CIS: Attagene CIS-FACTORIAL HepG2 Assay for human Sterol Regulatory Element Binding (SREBP) (AID 2282962); settings: HepG2 Attagene cis-factorial SREBP reporter, mRNA; actives raise or lower the signal
Procedure, shortened: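 Endogenous SREBP activity read as cis-element-driven reporter transcript in transiently transfected HepG2, 24 h post-dosing; quantified via RT-PCR plus capillary electrophoresis of fluorescent fragments. Gain or loss of signal fitted relative to DMSO baseline.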

[9] = target: Signal transducer and activator of transcription 3 (Homo sapiens) (UniProt P40763); test: ATG_STAT3_CIS: Attagene CIS-FACTORIAL HepG2 Assay for human Signal Transducer and Activator of Transcription 3 (STAT3) (AID 2282963); settings: HepG2, Attagene cis-factorial STAT3 reporter transcription; actives raise or lower the signal
Procedure, shortened: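 Fluorescence intensity of 6-FAM-labelled reporter fragments, separated by capillary electrophoresis after RT-PCR, gave the signal. Cells were HepG2 transfected with cis-element reporter units and treated 24 h; fitting was bidirectional relative to DMSO.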

[10] = ATG_TA_CIS: Attagene CIS-FACTORIAL HepG2 Assay for human TA Basal Promoter (AID 2282964); settings: HepG2 Attagene CIS-factorial TA basal promoter reporter; actives raise or lower the signal
Procedure, shortened: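 HepG2 cells transiently transfected with multiple reporter units under cis promoter elements, reporting endogenous transcription factor activity; this endpoint tracks the TA basal promoter as background control. Reporter mRNA after 24 h dosing measured by RT-PCR/capillary electrophoresis; bidirectional fits versus DMSO.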

[11] = ATG_TCF_b_cat_CIS: Attagene CIS-FACTORIAL HepG2 Assay for human T-Cell-Factor with beta-catenin (TCF/b-cat) (AID 2282965); settings: HepG2 TCF/beta-catenin cis-reporter transcription, actives raise or lower the signal
Procedure, shortened: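 HepG2 cells transiently transfected with cis-promoter-driven multiplexed reporter units; reporter mRNA measured 24 h after dosing by RT-PCR, FAM labelling, HpaI digestion and capillary electrophoresis. Bidirectional fitting relative to DMSO baseline.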

[12] = ATG_TAL_CIS: Attagene CIS-FACTORIAL HepG2 Assay for human TAL Basal Promoter (AID 2282966); settings: HepG2 Attagene cis-factorial TAL promoter reporter; actives raise or lower the signal;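 note: background control endpoint measuring basal TAL promoter reporter mRNA not a specific factor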
Procedure, shortened: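 Human hepatoma HepG2 cells, transfected with promoter-regulated reporter units, were treated 24 h. Reporter transcript levels, measured through RT-PCR and capillary electrophoresis, were fitted for gain or loss relative to DMSO.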

[13] = ATG_TGFb_CIS: Attagene CIS-FACTORIAL HepG2 Assay for human Transforming Growth Factor (TGF) (AID 2282967); settings: HepG2 Attagene CIS TGFb reporter, mRNA transcription; actives raise or lower the signal
Procedure, shortened: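 HepG2 cells transiently transfected with cis-promoter-driven multiple reporter units measure endogenous TF activity; reporter mRNA quantified at 24 h by RT-PCR, FAM labeling, HpaI digestion and capillary electrophoresis. Bidirectional fit vs DMSO.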

[14] = ATG_VDRE_CIS: Attagene CIS-FACTORIAL HepG2 Assay for human Vitamin D Receptor Element (VDRE) (AID 2282968); settings: HepG2 VDRE cis-reporter transcription, actives raise or lower the signal
Procedure, shortened: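 Compounds were applied for 24 h to HepG2 cells transfected with promoter-regulated reporter units. Total RNA was reverse-transcribed, and reporter amplicons were fluorescently labelled and sized by capillary electrophoresis.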

[15] = target: Nuclear receptor subfamily 1 group I member 3 (Homo sapiens) (UniProt Q14994); test: ATG_CAR_TRANS: Attagene TRANS-FACTORIAL HepG2 Assay for human Constitutive Androstane Receptor (CAR) (AID 2282969; active = hit-call score of the fitted dose curve at least 0.9, where 1 is the maximum;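 note: activators raise reporter mRNA above DMSO so AC50 marks induction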); settings: HepG2 Attagene TRANS-FACTORIAL CAR reporter
Procedure, shortened: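 Transiently transfected HepG2, multiplex TRANS reporters (CAR-Gal4 chimera driving GAL4-UAS reporter). 24 h dosing. Readout: reporter transcript by RT-PCR + capillary electrophoresis, fluorescence intensity; positive direction vs DMSO.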

[16] = target: Estrogen receptor (Homo sapiens) (UniProt P03372); test: ATG_ERa_TRANS: Attagene TRANS-FACTORIAL HepG2 Assay for human Estrogen Receptor alpha (ERa) (AID 2282970; active = hit-call score of the fitted dose curve at least 0.9, where 1 is the maximum); settings: HepG2 Attagene TRANS ERa GAL4 reporter, mRNA
Procedure, shortened: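 Signal derives from fluorescence of labelled reporter PCR fragments separated by capillary electrophoresis. HepG2 cells transiently carrying multiple GAL4-UAS reporter units were treated 24 hours, and induction above DMSO baseline was fitted as activity.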

[17] = target: Steroid hormone receptor ERR1 (Homo sapiens) (UniProt P11474); test: ATG_ERRa_TRANS: Attagene TRANS-FACTORIAL HepG2 Assay for human Estrogen-Related Receptor alpha (ERRa) (AID 2282971; active = hit-call score of the fitted dose curve at least 0.9, where 1 is the maximum); settings: HepG2 Attagene TRANS reporter, ERRa transactivation
Procedure, shortened: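 Signal gain relative to DMSO for an ERRa-Gal4 chimeric receptor, read as reporter mRNA by RT-PCR/capillary electrophoresis. Human HepG2 liver cells, transient multiplex reporter transfection, 24 h chemical exposure.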

[18] = target: X-box-binding protein 1 (Homo sapiens) (UniProt P17861); test: ATG_Xbp1_CIS: Attagene CIS-FACTORIAL HepG2 Assay for human X-box Binding Protein 1 (XBP1) (AID 2282972); settings: HepG2 XBP1 cis-element reporter, Attagene multiplex; actives raise or lower the signal
Procedure, shortened: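 Reporter transcripts were quantified by RT-PCR with fluorescent primer extension and capillary electrophoresis after 24 h chemical exposure. Cells: transiently transfected HepG2 carrying cis-regulated reporter constructs; data fitted bidirectionally relative to DMSO.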

[19] = ATG_GAL4_TRANS: Attagene TRANS-FACTORIAL HepG2 Assay for GAL4 (Internal Marker) (AID 2282976; active = hit-call score of the fitted dose curve at least 0.9, where 1 is the maximum); settings: HepG2 Attagene TRANS GAL4 internal marker reporter
Procedure, shortened: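 Liver HepG2 line bearing multiplexed GAL4-UAS reporter constructs; 24 h chemical treatment. Transcripts were quantified as fluorescent fragments on capillary electrophoresis after RT-PCR and HpaI cut, with activity fitted upward from DMSO.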

[20] = ATG_M_19_TRANS: Attagene TRANS-FACTORIAL HepG2 Assay for M19 Transcription Factor (Internal Marker) (AID 2282974; active = hit-call score of the fitted dose curve at least 0.9, where 1 is the maximum); settings: HepG2 Attagene TRANS-FACTORIAL M19 internal marker reporter
Procedure, shortened: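 Measured here: internal-marker reporter transcript from HepG2 cells transfected with MRTUs, harvested at 24 h. cDNA PCR products were 6-FAM labelled by primer extension, cut with HpaI for 2 h at 37 C, and resolved by CE.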

Measured: AC50

Chain of Estrogen receptor (Homo sapiens) (P03372 whole entry, looked up, the tested form may be a part): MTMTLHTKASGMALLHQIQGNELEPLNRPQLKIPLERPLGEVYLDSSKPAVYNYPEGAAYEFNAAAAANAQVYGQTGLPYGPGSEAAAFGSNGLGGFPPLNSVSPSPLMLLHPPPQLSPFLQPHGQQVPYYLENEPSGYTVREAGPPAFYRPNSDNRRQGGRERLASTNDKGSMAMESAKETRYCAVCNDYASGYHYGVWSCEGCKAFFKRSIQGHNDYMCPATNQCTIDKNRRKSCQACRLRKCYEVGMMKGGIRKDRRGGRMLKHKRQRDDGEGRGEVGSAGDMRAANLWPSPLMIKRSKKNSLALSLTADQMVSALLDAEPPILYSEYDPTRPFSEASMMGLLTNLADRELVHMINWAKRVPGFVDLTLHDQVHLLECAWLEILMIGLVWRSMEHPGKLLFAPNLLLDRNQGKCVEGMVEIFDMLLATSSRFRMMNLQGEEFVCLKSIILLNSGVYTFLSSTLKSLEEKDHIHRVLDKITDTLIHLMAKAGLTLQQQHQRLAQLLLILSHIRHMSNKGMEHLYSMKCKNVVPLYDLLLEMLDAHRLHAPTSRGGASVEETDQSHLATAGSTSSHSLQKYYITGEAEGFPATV
Chain of Signal transducer and activator of transcription 3 (Homo sapiens) (P40763 whole entry, looked up, the tested form may be a part): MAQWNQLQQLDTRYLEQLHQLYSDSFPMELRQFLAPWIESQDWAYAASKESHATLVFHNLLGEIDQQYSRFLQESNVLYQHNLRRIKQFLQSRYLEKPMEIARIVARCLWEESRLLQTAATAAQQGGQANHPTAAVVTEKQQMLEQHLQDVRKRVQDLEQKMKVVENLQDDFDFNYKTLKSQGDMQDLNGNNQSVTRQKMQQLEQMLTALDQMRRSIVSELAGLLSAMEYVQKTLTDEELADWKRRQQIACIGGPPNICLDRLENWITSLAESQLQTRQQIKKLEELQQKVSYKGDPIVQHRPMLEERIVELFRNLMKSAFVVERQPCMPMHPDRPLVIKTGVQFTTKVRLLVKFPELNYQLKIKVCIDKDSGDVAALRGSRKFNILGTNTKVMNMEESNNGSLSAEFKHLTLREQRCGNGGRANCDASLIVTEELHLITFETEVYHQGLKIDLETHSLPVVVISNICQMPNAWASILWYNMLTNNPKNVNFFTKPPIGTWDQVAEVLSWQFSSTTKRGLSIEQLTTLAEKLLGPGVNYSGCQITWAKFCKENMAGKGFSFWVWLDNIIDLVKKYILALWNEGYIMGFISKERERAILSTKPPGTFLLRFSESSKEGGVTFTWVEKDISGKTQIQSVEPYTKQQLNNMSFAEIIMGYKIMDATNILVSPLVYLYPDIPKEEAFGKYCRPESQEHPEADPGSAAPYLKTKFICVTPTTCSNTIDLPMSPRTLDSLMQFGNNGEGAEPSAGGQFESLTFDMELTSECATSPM
Chain of X-box-binding protein 1 (Homo sapiens) (P17861 whole entry, looked up): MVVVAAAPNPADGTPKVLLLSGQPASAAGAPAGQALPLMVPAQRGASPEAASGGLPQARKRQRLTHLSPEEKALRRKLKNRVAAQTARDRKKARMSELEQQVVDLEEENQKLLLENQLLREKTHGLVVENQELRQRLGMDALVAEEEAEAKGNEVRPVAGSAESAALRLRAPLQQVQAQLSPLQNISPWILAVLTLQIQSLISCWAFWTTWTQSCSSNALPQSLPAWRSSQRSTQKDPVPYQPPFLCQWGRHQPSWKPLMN
Chain of Transcription factor Sp1 (Homo sapiens) (P08047 whole entry, looked up): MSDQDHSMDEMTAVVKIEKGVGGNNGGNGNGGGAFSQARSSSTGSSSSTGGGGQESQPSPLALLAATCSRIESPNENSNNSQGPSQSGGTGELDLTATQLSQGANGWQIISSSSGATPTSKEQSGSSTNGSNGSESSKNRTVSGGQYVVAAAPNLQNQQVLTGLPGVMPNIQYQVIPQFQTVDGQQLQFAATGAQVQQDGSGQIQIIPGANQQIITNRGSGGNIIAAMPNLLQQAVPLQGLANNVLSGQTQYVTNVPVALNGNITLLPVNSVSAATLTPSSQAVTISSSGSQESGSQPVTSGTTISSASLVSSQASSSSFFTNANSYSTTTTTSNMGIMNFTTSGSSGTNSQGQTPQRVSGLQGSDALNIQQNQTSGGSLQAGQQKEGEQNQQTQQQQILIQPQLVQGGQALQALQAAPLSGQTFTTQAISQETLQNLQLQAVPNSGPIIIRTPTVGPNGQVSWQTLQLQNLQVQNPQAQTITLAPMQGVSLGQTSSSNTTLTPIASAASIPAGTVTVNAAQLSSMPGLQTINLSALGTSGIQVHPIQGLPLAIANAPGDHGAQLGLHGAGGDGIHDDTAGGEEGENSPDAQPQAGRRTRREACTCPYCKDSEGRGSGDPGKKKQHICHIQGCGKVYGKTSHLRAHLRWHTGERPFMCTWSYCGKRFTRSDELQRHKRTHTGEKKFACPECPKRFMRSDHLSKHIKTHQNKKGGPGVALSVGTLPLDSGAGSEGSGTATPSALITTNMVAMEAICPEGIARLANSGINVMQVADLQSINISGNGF
Chain of Paired box protein Pax-6 (Homo sapiens) (P26367 whole entry, looked up): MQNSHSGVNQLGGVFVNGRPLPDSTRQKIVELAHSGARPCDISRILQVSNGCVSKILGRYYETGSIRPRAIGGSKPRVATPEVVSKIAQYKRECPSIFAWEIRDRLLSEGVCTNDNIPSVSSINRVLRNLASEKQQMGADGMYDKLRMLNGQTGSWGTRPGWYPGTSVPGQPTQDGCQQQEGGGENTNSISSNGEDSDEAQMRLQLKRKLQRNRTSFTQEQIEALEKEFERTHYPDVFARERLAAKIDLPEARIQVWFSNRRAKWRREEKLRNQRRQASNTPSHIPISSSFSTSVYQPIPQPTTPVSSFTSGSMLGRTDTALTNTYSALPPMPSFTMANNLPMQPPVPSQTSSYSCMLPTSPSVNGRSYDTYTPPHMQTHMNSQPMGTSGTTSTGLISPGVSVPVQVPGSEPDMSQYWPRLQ
Chain of Steroid hormone receptor ERR1 (Homo sapiens) (P11474 whole entry, looked up, the tested form may be a part): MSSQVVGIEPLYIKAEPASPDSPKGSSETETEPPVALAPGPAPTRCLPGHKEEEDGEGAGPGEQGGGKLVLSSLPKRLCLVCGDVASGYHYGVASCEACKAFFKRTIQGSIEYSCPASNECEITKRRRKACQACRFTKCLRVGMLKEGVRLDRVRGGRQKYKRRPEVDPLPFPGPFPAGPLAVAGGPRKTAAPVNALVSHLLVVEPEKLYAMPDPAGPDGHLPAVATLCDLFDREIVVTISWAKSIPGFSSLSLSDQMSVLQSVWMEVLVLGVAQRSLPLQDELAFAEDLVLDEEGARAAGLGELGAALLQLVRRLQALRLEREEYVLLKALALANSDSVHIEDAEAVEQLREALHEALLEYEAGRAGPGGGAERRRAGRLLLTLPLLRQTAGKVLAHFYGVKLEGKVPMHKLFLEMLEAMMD
Chain of Nuclear receptor subfamily 1 group I member 3 (Homo sapiens) (Q14994 whole entry, looked up, the tested form may be a part): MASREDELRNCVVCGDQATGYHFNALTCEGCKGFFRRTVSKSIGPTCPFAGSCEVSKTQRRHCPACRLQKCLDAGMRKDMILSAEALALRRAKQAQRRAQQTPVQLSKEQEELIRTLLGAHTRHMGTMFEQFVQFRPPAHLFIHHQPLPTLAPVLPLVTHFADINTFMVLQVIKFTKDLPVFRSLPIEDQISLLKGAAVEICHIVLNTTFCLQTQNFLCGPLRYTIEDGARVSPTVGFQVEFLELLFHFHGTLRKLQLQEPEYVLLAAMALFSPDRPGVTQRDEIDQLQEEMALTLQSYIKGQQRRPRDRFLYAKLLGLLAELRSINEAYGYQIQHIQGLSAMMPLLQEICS

OCCCC(F)(F)C(F)(F)C(F)(F)F
inactive: [1] | [2] | [3] | [4] | [5] | [6] | [7] | [8] | [9] | [10] | [11] | [12] | [13] | [14] | [15] | [16] | [17] | [18] | [19]

O=C(O)C(F)(F)C(F)(F)F
inactive: [1] | [2] | [3] | [4] | [5] | [6] | [7] | [8] | [9] | [10] | [11] | [12] | [13] | [14] | [15] | [16] | [17] | [18] | [20] | [19]

O=C(O)C(F)(F)C(F)(F)C(F)(F)C(F)(F)C(F)(F)C(F)(F)C(F)(F)C(F)(F)C(F)(F)C(F)(F)C(F)(F)C(F)(F)C(F)(F)F
inactive: [1] | [2] | [4] | [5] | [6] | [7] | [8] | [9] | [10] | [11] | [12] | [13] | [14] | [15] | [16] | [17] | [18] | [19]
active: [3] 21.8 µM

CC/C=C\CCOC(=O)c1ccccc1
inactive: [1] | [2] | [3] | [4] | [5] | [6] | [7] | [8] | [9] | [10] | [11] | [12] | [13] | [14] | [15] | [16] | [17] | [18] | [19]

C=C(C)C(=O)OCCC(F)(F)C(F)(F)C(F)(F)C(F)(F)C(F)(C(F)(F)F)C(F)(F)F
inactive: [1] | [2] | [3] | [4] | [5] | [6] | [7] | [8] | [9] | [10] | [11] | [12] | [13] | [14] | [15] | [18] | [20]
active: [16] 7.49 µM

Nc1cc(Cl)c(N)c(Cl)c1
inactive: [1] | [2] | [4] | [5] | [6] | [7] | [8] | [9] | [10] | [11] | [12] | [13] | [14] | [15] | [16] | [18] | [20] | [19]
active: [3] 37 µM

Reference: PubChem BioAssay (EPA / NIEHS)
